In publication PMC5540273 (PLoS ONE, 2017):

Columns and labels:
Conditions in all cases: concentration: 1 μM,replicates: in singlicate; n = 1
ERK1 = system: T1, ERK1
T1 construct: gene MAPK3

ERK2 = system: T2, ERK2
T2 construct: gene MAPK1

ERK3 = system: T3, ERK3
T3 construct: gene MAPK6

ERK4 = system: T4, ERK4
T4 construct: gene MAPK4

ERK5 = system: T5, ERK5
T5 construct: gene MAPK7

ERK8 = system: T6, ERK8
T6 construct: gene MAPK15

ERN1 = system: ERN1
FAK = system: T7, FAK
T7 construct: gene PTK2

FER = system: FER
FES = system: FES
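Further: KINOMEscan kinase panel screen.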

Row | SMILES | %Inh (ERK1) | %Inh (ERK2) | %Inh (ERK3) | %Inh (ERK4) | %Inh (ERK5) | %Inh (ERK8) | %Inh (ERN1) | %Inh (FAK) | %Inh (FER) | %Inh (FES)
1 | Cl.Nc1n[nH]c2cc(-c3ccccn3)ccc12 [GSK2189892] | 0% | 0% | 0% | 31% | 0% | 0% | 0% | 0% | 13% | 0%
2 | Cn1ccc2ncnc(Oc3ccc(NC(=O)Nc4cncc(C(F)(F)F)c4)c(Cl)c3)c21 | 0% | 0% | 0% | 0% | 0% | 0% | 0% | 0% | 0% | 0%
3 | COc1cccc(CNC(=O)NC2CCN(c3ccnc(Nc4cc(OC)c(OC)c(OC)c4)n3)C2)c1 (stereo not shown) [GSK1379765] | 0% | 0% | 33% | 0% | 0% | 0% | 3% | 0% | 26% | 0%
4 | Cn1ccc2ncnc(Oc3ccc(NC(=O)Nc4cc(C(C)(C)C)on4)c(Cl)c3)c21 | 9% | 5% | 8% | 9% | 6% | 65% | 49% | 0% | 0% | 25%
5 | OCCn1cc(-c2cnc3nnn(Cc4ccc5ncccc5c4)c3n2)cn1 | 0% | 0% | 0% | 18% | 3% | 9% | 0% | 0% | 0% | 0%
6 | C[C@@H](Oc1cc(-n2cnc3ccc(-c4ccncc4)cc32)sc1C(N)=O)c1ccccc1Cl [GSK483724] | 5% | 0% | 0% | 0% | 0% | 55% | 3% | 0% | 39% | 4%
7 | Cc1ccn2nc(-c3ccc(F)cc3)c(-c3ccncc3)c2c1.Cl [GW457859] | 0% | 0% | 1% | 15% | 8% | 0% | 0% | 0% | 2% | 0%
